Measurements from the supplement of paper PMC6555819.

Columns and labels:
Test in all cases: PBM binding z-score (relative to random genomic background probes); higher = stronger binding; sequences stand for … in GC…GCGATTGACAGCGTAGAATGAAGG
[1] = system: RARb homodimer (NR concentration 270 nM)
In short: (§1)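 Custom Agilent 4×180K protein-binding microarrays carried double-stranded probes. Their 34-nt variable regions held direct-repeat seeds, single-nucleotide variants, half-site ablations and random human genomic background sequences. Arrays were incubated 1 h with ligand-free nuclear receptor dimers in PBS pH 7.4, 2% milk, 0.02% Triton X-100, 1 mM DTT, 0.2 mg/mL BSA and 0.4 mg/ml salmon testes DNA. Antibodies against each partner (one per run) detected binding, and scanned fluorescence was regression-normalized. Binding z-scores use random background probes as reference.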

[2] = system: RARg:RXRa (NR concentration 270 nM, RXRa partner concentration 90 nM)
In short: as §1

[3] = system: RARg homodimer (NR concentration 270 nM)
In short: as §1

[4] = system: RXRa DBDmut IVT, anti-RXR (DBD mutation: RXRa K156A/R161A, NR concentration 90 nM)
In short: as §1

[5] = system: RXRa homodimer (NR concentration 180 nM)
In short: as §1

[6] = system: THRa:RXRa (NR concentration 90 nM, RXRa partner concentration 90 nM)
In short: as §1

[7] = system: THRa homodimer (NR concentration 90 nM)
In short: as §1

[8] = system: VDR homodimer (NR concentration 270 nM)
In short: as §1

Sequence | PBM binding z-score [1] | PBM binding z-score [2] | PBM binding z-score [3] | PBM binding z-score [4] | PBM binding z-score [5] | PBM binding z-score [6] | PBM binding z-score [7] | PBM binding z-score [8]
TCATATAGGTAAAAGGTGAAAGTGGGTGTGGTAA | 2.35 | 2.16 | 1.01 | 1.87 | 3.15 | 2.07 | 1.12 | 0.877
CCAGACAGGTGAGAAGGTCACTCAGCCTCGATTA | 4.12 | 4.65 | 3.85 | 0.8 | 3.76 | 2.46 | 0.916 | 1.36
CAAACTAGGTCACAGAGGTCCAAGTCCGTGCGTA | 3.68 | 4.67 | 5.11 | 1.99 | 3.35 | 3.83 | 1.52 | 2.2
CCTAGTTTGTCAAGGTCACACACGCTATAGGTAC | 4.5 | 4.51 | 4.58 | 2.88 | 4.73 | 4.32 | 4.77 | 4.93
GCTATTAGTTGAAACGGCAACCGAATGATTCTCG | -0.548 | -0.122 | -0.103 | 0.644 | -0.226 | -0.488 | -0.463 | -0.198
AGAATGAAGTTATTAAGATCAGGGAATTGCGGTC | -0.379 | -0.168 | -0.0523 | -0.232 | 0.116 | -0.108 | -0.315 | -0.263
GGAAAGAGGGCAAGTTGATAGCAGAGTTTGATGG | 2.23 | 2.23 | 3 | 1.94 | 1.43 | 1.02 | 0.275 | 1.93
CCTACTGGGCCAAAAAGGTCATTGAAGCCGATAA | 4.33 | 4.98 | 4.29 | 0.615 | 5.31 | 3.08 | 0.418 | 2.58
CAAACTACGTCAAAGGTCAAAGTCGAGCCAACCA | 4.68 | 6.1 | 5.88 | 1.66 | 7.92 | 3.5 | 0.927 | 2.36
GGAACGAGGGCATTCGAGTTGATAGAATGGCGAT | 0.53 | 1.01 | 1.5 | 2.88 | 0.761 | 3.35 | -0.605 | 3.02
TTACCAAGGTGAGTTGAGGTCGTTGATCCAACTC | 1.84 | 1.33 | 1.18 | 0.713 | 1.56 | 4.72 | 2.28 | 2.18
ACTTACGGGTCAACGAGGTTATTGCACGCGTATA | 3.55 | 5.66 | 4.9 | 3.01 | 6.27 | 4.05 | 1.2 | 4.35
GCGACTGGGGCAAAGTAGGTTACCATAAGGTTGG | 1.42 | 0.662 | 0.576 | -0.138 | 0.504 | 2.09 | 0.208 | 0.042
CGTCCAAGGTCAGCAAGTCAGTGAAAGCGACGTG | 3.99 | 5.01 | 6 | 2.5 | 4.02 | 3.42 | 1.67 | 1.03
GATACAGCGTCAAGGCCAGAGTACGCGTATTGAT | -0.276 | -0.245 | 0.129 | -0.11 | -0.253 | -0.179 | -0.406 | 0.0516
CTTCCAAGGTCAATGCTAGGTCAGTGAAAGCATT | 4.79 | 7.32 | 6.93 | 3.55 | 5.39 | 4.33 | 3.09 | 2.95
GCTTTTAGATCAAGGTTAAGAAAGACTAAGCTAA | 0.302 | 0.483 | 0.485 | 0.874 | 0.844 | 1.37 | 0.0946 | -0.0628
CATACAGGGTCAGCTAGGGCAGAGTAGGGACGGC | 3.44 | 4.4 | 4.87 | 1.33 | 4.24 | 3.69 | 0.984 | 2.1
CGTCCTAGGTCAATGCTAGGTCAGTGAAAGCATT | 4.16 | 6.16 | 5.14 | 1.83 | 2.57 | 3.94 | 1.73 | 0.909
CCGACTGGGGTAGAAAGGTTACCATACCATCCGG | 2.13 | 1.97 | 1.04 | -1.26 | 2.35 | 1 | -0.443 | -0.2
ACTATTAGTTGAGACGAGGGCGACCGATAGGTTG | 0.339 | 0.187 | 0.419 | 0.572 | 0.161 | 1.23 | -0.4 | 0.337
TCATATAGGTAAACAGGTAAAAGTCCGTAAGTTA | 0.493 | 0.41 | 0.406 | 1.53 | 0.676 | 0.697 | 0.445 | 0.448
CTCGAAAGGTCGTGCTCAAGTGAGTATACCAAAC | 2.33 | 4.27 | 3.66 | 2.31 | 4.62 | 2.31 | -0.0165 | 1.15
ATCTCTACGTAAAAGTTCAGTGAATCCCGAGGAT | 2.42 | 1.57 | 2 | 0.755 | 0.831 | 0.591 | 0.154 | 1.5
ACCTCTAGGTAACCAAGTTCAGTGAATGCCGAAC | 1.28 | 0.433 | 0.365 | 0.736 | 0.358 | 1.25 | 0.385 | 2.26
CCAGACAGGTGAAATGTAACTCAGTCTGGTACGC | -0.215 | 0.487 | 0.478 | 0.261 | 0.624 | 0.0453 | -0.307 | -0.0884

Sequence | PBM binding z-score [1] | PBM binding z-score [2] | PBM binding z-score [3] | PBM binding z-score [4] | PBM binding z-score [5] | PBM binding z-score [6] | PBM binding z-score [7] | PBM binding z-score [8]
CGAACGAGGGCAAGAGTTGATAGCAAATGCCGAT | 1.44 | 1.67 | 1.85 | 1.89 | 1.1 | 0.79 | -0.443 | 1.07
AGAATGAGGTTAAGATGAGGGAAACAGAATACAT | 1.16 | 2.21 | 1.62 | 1.17 | 2.38 | 2.61 | 0.911 | 0.657
ATATGTAGATTACATCCGGGTCATTCAGGCTATG | 2.23 | 1.66 | 1.21 | 1.02 | 2.2 | 3.14 | 2.27 | 2.43
TAGCCTAGGTCATGGGCCAGTACACCACGCGAAC | 2.88 | 4.3 | 4.65 | 0.275 | 3.7 | 2.99 | 1.48 | 0.985
CTACCAAGGTGAACAAGGTCGTTGAGTACTATTC | 2.27 | 1.92 | 1.43 | 1.64 | 2.39 | 3.28 | 1.83 | 3.27
TCATATAGGTAAAAGGAGAAAGTCGGTGTGGTAA | -0.155 | 0.181 | 0.123 | 1.49 | 0.649 | -0.0526 | -0.722 | 0.471
TCAGACAGGTGAAGGTAACTCTGGTACGCAGTCG | 0.721 | 0.492 | 0.535 | 1.03 | 0.951 | 1.01 | 0.16 | 0.154
CCTAGTTGGTCAGGAGGTCACACCCCGGATATGA | 4.41 | 5.03 | 4.13 | 0.124 | 4.77 | 3.74 | 2.36 | 2.96
TTACCAAGGTGAAGGTCGTTGGTCCCTCTGTAGA | 1.98 | 1.01 | 0.783 | 0.488 | 1.27 | 2.29 | 1.1 | 0.98
GATACAGGGTCAGCTCGAGGCCAGAGTATGGAAA | 3.45 | 6.05 | 4.74 | 1.23 | 4.4 | 3.83 | 0.628 | 0.917
CCTACTGGGCCACGAAAGGTCATTCATTCAGTGA | 4.77 | 4.77 | 4.33 | 0.665 | 5.17 | 3.8 | 0.995 | 2.83
CAAACTAGGTCAGGGTCAAAGTCGGTTTGTGCCA | 4.45 | 5.19 | 5.4 | 2.77 | 5.47 | 3.89 | 2.25 | 4.18
ATCGAAAGGTCGATGTGAGTATAGAGAAAGGGAA | 1.41 | 3.16 | 3.01 | 1.16 | 2.9 | 1.37 | -0.864 | 0.177
TCATATAGGCAAAAGGTGAAAGTCGGTGTGGTAA | 1.81 | 1.45 | 0.567 | 1.45 | 2.12 | 1.24 | 0.0725 | 0.163
TCTCGGAGGACATGAAGGTCAGAGCTTTCCAGAG | 3.3 | 2.47 | 2.57 | 0.811 | 1.44 | 2.28 | 0.338 | 1.2
TCTTGTAGATCAACAGGCGGTTAAGAAAGATCGA | -0.586 | 0.0814 | -0.187 | 0.904 | 0.0872 | -0.136 | -0.273 | -0.602
TCGAGTAGGTTAGGGGCGTTCAGAATGGCGTCGA | 0.347 | -0.19 | -0.416 | 0.366 | 0.0753 | 0.432 | -0.0731 | 0.527
ACTAGTAGTTGACTTAGGGCAACCGATACGACGC | 0.773 | 0.36 | 0.487 | -0.14 | 0.393 | 1.44 | -0.151 | -0.0873
ACTACCAGGCCAAGGGTCACTCAAGATTAGTCCG | 4.07 | 4.15 | 3.87 | 0.629 | 4.2 | 3.3 | 1.15 | 2.13
CGAACTAGGTCATGCAGGACAGTGAATACATTGA | 2.8 | 3.87 | 4.66 | 1.87 | 2.67 | 2.96 | 1.35 | 1.31
GTACCAAGGTGAATAGGTCGTTAATGAGTAGGCG | 1.88 | 2.4 | 1.37 | -0.112 | 1.7 | 1.7 | 0.636 | 0.459
CAACCTAGGTCAAAGGTCAAAGTCGAGCCAACCA | 5.33 | 9.2 | 7.77 | 3.16 | 10.1 | 5.01 | 1.81 | 3.91
TCACGGAGGACACGAAGGTCAGAGCTTTCCAGAG | 3.7 | 3.41 | 3.86 | 0.991 | 1.91 | 2.73 | 0.917 | 1.42
ATCTCTAGGTAACCAAGTTCAGTAAATGCCGAAC | 1.71 | 0.886 | 0.809 | 1.13 | 0.802 | 1.67 | 1.07 | 2.48
CCTGCTAGGTCATGATCAGCTAATCTACAGTATG | 2.57 | 3.89 | 4.57 | 1.65 | 2.85 | 2.75 | 0.661 | 0.00806
CGAACTAGGTCATAGACAGGACAGTGAATAGTAA | 2.43 | 4.2 | 4.11 | 1.6 | 3.32 | 2.62 | 0.586 | 0.676
